# Activity calls are given as the source filed them. Calls follow the shape of the full dose curve.
# Settings: Ebola virus entry assay, ratio channel readout
Structure (SMILES),outcome,AC50
COC(=O)Nc1nc2ccc(C(=O)c3ccccc3)cc2[nH]1,inactive,
C[C@]12CC[C@@H]3c4ccc(O)cc4C[C@@H](CCCCCCCCCS(=O)CCCC(F)(F)C(F)(F)F)[C@H]3[C@@H]1CC[C@@H]2O (stereo not given in full),inactive,
CO[C@H]1C[C@@H]2CC[C@@H](C)[C@@](O)(O2)C(=O)C(=O)N2CCCC[C@@H]2C(=O)O[C@H]([C@@H](C)C[C@@H]2CC[C@H](O)[C@H](OC)C2)CC(=O)[C@H](C)C=C(C)[C@@H](O)[C@@H](OC)C(=O)[C@H](C)C[C@H](C)C=CC=CC=C1C,inactive,
CCCCc1oc2ccc(NS(C)(=O)=O)cc2c1C(=O)c1ccc(OCCCN(CCCC)CCCC)cc1,,3.85 µM (active)
CC[C@H]1OC(=O)[C@H](C)[C@@H](O[C@H]2C[C@@](C)(OC)[C@@H](O)[C@H](C)O2)C(C)[C@@H](O[C@@H]2O[C@H](C)C[C@H](N(C)C)[C@@H]2O)[C@](C)(OC)C[C@@H](C)C(=O)[C@H](C)[C@@H](O)[C@]1(C)O (stereo not given in full),inactive,
CCN(CC)CCNC(=O)c1c(C)[nH]c(/C=C2\C(=O)Nc3ccc(F)cc32)c1C,,2.17 µM (active)
CC[C@]1(O)C[C@@H]2CN(CCc3c([nH]c4ccccc34)[C@@](C(=O)OC)(c3cc4c(cc3OC)N(C)[C@H]3[C@@](O)(C(=O)OC)[C@H](OC(C)=O)[C@]5(CC)C=CCN6CC[C@]43[C@@H]65)C2)C1,,0.122 µM (active)
COc1cccc2c1C(=O)c1c(O)c3c(c(O)c1C2=O)C[C@@](O)(C(C)=O)C[C@H]3O[C@H]1C[C@H](N)[C@H](O)[C@H](C)O1,,2.73 µM (active)
CC[C@]1(O)C[C@H]2CN(CCc3c([nH]c4ccccc34)[C@@](C(=O)OC)(c3cc4c(cc3OC)N(C=O)[C@H]3[C@@](O)(C(=O)OC)[C@H](OC(C)=O)[C@]5(CC)C=CCN6CC[C@]43[C@@H]65)C2)C1,,0.153 µM (active)
COC(=O)Nc1nc2ccc(C(=O)c3cccs3)cc2[nH]1,,0.544 µM (active)
CN1CCN(CCCN2c3ccccc3Sc3ccc(C(F)(F)F)cc32)CC1,,7.69 µM (active)
CCC1=C[C@@H]2CN(C1)Cc1c([nH]c3ccccc13)[C@@](C(=O)OC)(c1cc3c(cc1OC)N(C)[C@H]1[C@@](O)(C(=O)OC)[C@H](OC(C)=O)[C@]4(CC)C=CCN5CC[C@]31[C@@H]54)C2,,0.0863 µM (active)
CCCSc1ccc2nc(NC(=O)OC)[nH]c2c1,inactive,
CN(C)CCOc1ccc(/C(=C(/CCCl)c2ccccc2)c2ccccc2)cc1,,1.09 µM (active)
C[C@@H]1O[C@@H](O[C@H]2CC[C@@]3(C)[C@H](CC[C@@H]4[C@H]3C[C@@H](O)[C@]3(C)[C@@H](C5=CC(=O)OC5)CC[C@]43O)C2)C[C@H](O)[C@@H]1O[C@H]1C[C@H](O)[C@H](O[C@H]2C[C@H](O)[C@@H](O)[C@@H](C)O2)[C@H](C)O1 (stereo in doubt),inactive,
COC1=CC(=O)C[C@@H](C)[C@]12Oc1c(Cl)c(OC)cc(OC)c1C2=O,inactive,
CCCNCC(O)COc1ccccc1C(=O)CCc1ccccc1 (stereo not given),inactive,
Cc1nnc(C(C)C)n1C1C[C@H]2CC[C@@H](C1)N2CC[C@H](NC(=O)C1CCC(F)(F)CC1)c1ccccc1 (stereo not given in full),inactive,
CO[C@H]1C[C@@H]2CC[C@@H](C)[C@@](O)(O2)C(=O)C(=O)N2CCCC[C@@H]2C(=O)O[C@H]([C@H](C)C[C@@H]2CC[C@H](OCCO)[C@H](OC)C2)CC(=O)[C@H](C)C=C(C)[C@@H](O)[C@@H](OC)C(=O)[C@H](C)C[C@H](C)C=CC=CC=C1C,inactive,
CC[C@H]1OC(=O)[C@H](C)[C@@H](O[C@H]2C[C@@](C)(OC)[C@@H](O)[C@H](C)O2)[C@H](C)[C@@H](O[C@@H]2O[C@H](C)C[C@H](N(C)C)[C@@H]2O)[C@](C)(O)C[C@@H](C)CN(C)[C@H](C)[C@@H](O)[C@]1(C)O,,6.11 µM (active)
